Hits are enriched below; roughly 11% of the tested compounds scored in any of these assays.
L3MBTL1 block – L3MBTL1 (human) inhibition | Q9Y468 | Potency, µM (series often up to 57.1 µM), for the others: at the top dose activity, negative = inhibition, hits mostly inhibitors | AID 485360 | 230,000 compounds, 0.66% hits | AlphaScreen L3MBTL1–H3K9me1 peptide binding; note: % is set by controls: 0 for no effect and ±100 for the full control effect; nearly all actives have a fitted effect of over 60% in size
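First, the protein-peptide complex forms for 30 min at room temperature (L3MBTL1 50 nM, biotinylated H3K9me1 peptide 75 nM). Next, compounds are pin-transferred and incubated 30 min. Finally, AlphaScreen beads are added and read after 30 min.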
BAZ2B block – inhibitors of human BAZ2B bromodomain; Q9UIF8; AlphaScreen BAZ2B-H3K14Ac peptide displacement; Potency, µM (titrated, usually from 114 µM), for the others: at the highest dose activity change, negative = inhibition, hits mostly inhibitors; 360,000 compounds, 4.4% hits; AID 504333; note: % is set by controls: 0 for no effect and ±100 for the full control effect; nearly all actives have a fitted effect of over 60% in size
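AlphaScreen displacement of biotin-H3(5-23)K14Ac peptide (50 nM final) from BAZ2B (50 nM final) in PBS pH 7.4, 0.01% Tween-20; complex preformed 30 min RT, then compounds (top 110 uM) 30 min RT, beads 20 min dark.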
G9a block – inhibitors of human histone lysine methyltransferase G9a; Q96KQ7; G9a H3K9 monomethylation, AlphaScreen, 2 h; Potency, µM (series often up to 102 µM), for inactives: at the highest dose activity, negative = inhibition, most hits filed as inhibitors; 350,000 compounds, 8.8% hits; AID 504332; note: % is set by controls: 0 for no effect and ±100 for the full control effect; nearly all actives have a fitted effect of over 75% in size
Target sequence (Q96KQ7 913-1193 limits assumed): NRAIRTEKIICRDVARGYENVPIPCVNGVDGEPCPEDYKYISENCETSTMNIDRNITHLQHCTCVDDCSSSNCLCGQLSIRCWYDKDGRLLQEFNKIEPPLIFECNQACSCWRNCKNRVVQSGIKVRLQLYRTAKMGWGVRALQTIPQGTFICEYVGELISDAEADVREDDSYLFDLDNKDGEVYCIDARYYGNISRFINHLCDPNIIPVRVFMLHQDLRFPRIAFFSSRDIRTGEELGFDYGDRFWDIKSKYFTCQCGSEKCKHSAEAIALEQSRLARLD
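Quantitative HTS format: methyltransferase activity on a biotin-tagged H3K9 peptide is measured by AlphaScreen, using a rabbit anti-monomethyl-H3K9 antibody with streptavidin donor and anti-IgG acceptor beads. Final levels are 20 nM enzyme, 500 nM peptide, 20 uM SAM; 2 h RT.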
JMJD2A Tudor inh – JMJD2A Tudor domain (human) inhibition; 390,000 compounds, 4.4% hits; AlphaScreen JMJD2A-Tudor / H3K4me3 peptide binding; O75164; Potency, µM (series often up to 114 µM), without a hit: top-dose activity change, negative = inhibition, usual class: inhibitors; note: % is set by controls: 0 for no effect and ±100 for the full control effect; nearly all actives have a fitted effect of over 50% in size
HP1b binding inh – inhibitors of HP1-beta chromodomain binding to methylated histone tails. P83916. AlphaScreen HP1-beta / biotin-H3K9me3 peptide binding. Potency, µM (highest dose often 114 µM), without a hit: at the top dose activity change, negative = inhibition, most hits filed as inhibitors. 390,000 compounds, 0.56% hits. AID 540317; note: nearly all actives have a fitted effect of over 70% in size
Target sequence (P83916 whole entry, looked up): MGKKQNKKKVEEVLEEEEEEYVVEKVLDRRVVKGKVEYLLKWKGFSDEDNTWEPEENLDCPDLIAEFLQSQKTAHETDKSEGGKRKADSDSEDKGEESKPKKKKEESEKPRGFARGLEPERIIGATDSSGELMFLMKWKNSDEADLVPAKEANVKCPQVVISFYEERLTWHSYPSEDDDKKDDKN
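AlphaScreen: HP1-beta (50 nM) preformed 30 min with biotin-H3(1-18)K9me3 peptide (50 nM) in PBS pH 7.4, 0.01% Tween-20. Compound added for 30 min at RT, then streptavidin donor/nickel chelate acceptor beads (10 ug/mL) for 30 min.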
The depositor's hits bear a star; ? = inconclusive; / = no result given; [ ] = another dose, or the depositor's remark. Calls come from the whole dose curve; as a rule, active = well fitted inhibition curve with a large enough effect; inconclusive = small, poorly fitted or top-dose-only effect; inactive = no such curve, though single readings can be large or run the other way. Potency is the fitted concentration of half-maximal effect.

SMILES | L3MBTL1 block | BAZ2B block | G9a block | JMJD2A Tudor inh | HP1b binding inh
Cc1ccc2c(C)c(C(=O)NCC(c3ccc(Cl)cc3)N3CCOCC3)oc2c1 (centres undefined) | / | ? | 13µM* | -25% | 1%
Cc1ccccc1/C=C1\SC(=S)N(/N=C/c2cc([N+](=O)[O-])ccc2O)C1=O | / | 22µM* | 45µM* | ? | -22%
COC(=O)c1nccc2c1[nH]c1ccccc12 | -7% | 9% | 9%[12.7 µM] | 1% | 33%
COc1ccccc1NC(=O)Cc1cccc2ccccc12 | -6%[2.29 µM] | 8% | 1%[0.501 µM] | 12% | 82%
O=C(COC(=O)/C=C/c1ccco1)NCc1ccc(Cl)cc1 | -5% | -5% | 7.9µM* | -5% | 22%
CC(C)C[C@@H](CN)NC(=O)c1nc[nH]c1C(=O)N[C@@H](C)C(=O)CNC[C@H](C)NC(=O)c1nc[nH]c1C(=O)N[C@@H](CC(=O)O)C(=O)O | / | / | / | 56µM* | 45%
CC1CCCN(CCOCCSc2ccccc2)C1 (centres undefined) | 12% | -34% | 10µM* | 2.5µM* | ?
CCCCS(=O)c1c(O)c2ccccc2[nH]c1=O (centres undefined) | 5% | -7% | 32µM* | -13% | 29%
COc1cc(-c2nc3cnccn3c2Nc2ccc3c(c2)OCCO3)ccc1O | -13% | 2% | ? | -35% | 0%
O=C(Cn1ncc2c3ccccc3n(Cc3cccc(Cl)c3)c2c1=O)NCc1cccs1 | / | -23% | 4%[59 µM] | -26% | 16%
CCOc1cccc(C2C=C(c3ccc4c(c3)OCO4)NC(c3ccc(Br)cc3)N2)c1O (centres undefined) | / | / | / | -22%[57.1 µM] | 16%[57 µM]
Cc1nnc(N2C(=O)c3oc4ccccc4c(=O)c3C2c2ccc(F)cc2)s1 (centres undefined) | / | 1% | 7%[59 µM] | 4% | 26%
COc1cc(/C=C2/SC(=S)N(Cc3ccccc3)C2=O)ccc1O | ? | 40µM* | 45µM* | 40µM* | ?
N#Cc1cc[n+](CC(=O)c2ccc(NC(=O)c3ccccc3)cc2)cc1 | -4% | -2% | 71µM* | -26% | 28%
Oc1ccc(/C=N/N2CCN(C3c4ccccc4-c4ccccc43)CC2)c(O)c1 | ? | ? | 40µM* | 40µM* | ?
COc1ccc(C(=O)Nc2ccccc2C(=O)OCc2cc(=O)n3c4c(sc3n2)CCCC4)cc1 | / | -5% | 21%[59 µM] | -6% | 11%
Cc1cc(-c2nnc3n2N=C(c2ccccc2)CS3)n[nH]1 | 8% | -22% | 45µM* | ? | 15%
Nc1ccc2nc(-c3ccc(Cl)cc3)[nH]c2c1 | / | -29% | ? | ? | 18%
COc1ccc(S(=O)(=O)NCCSCc2ccco2)cc1 | / | 50µM* | -14%[12.7 µM] | -30% | 0%
NC1=NN=C(N2N=C(c3ccco3)CC2(O)C(F)(F)F)n2ncnc2C1 (centres undefined) | -16% | 79µM* | -40% | -30% | 17%
CCOC=C1C(=O)N(C(C)=O)c2cc(OC)c(OC)cc21 | / | / | / | ? | -10%[57 µM]
O=C(CSc1cccc[n+]1[O-])Nc1ccc(N2CCOCC2)cc1 | -29% | -21% | 56µM* | / | /
CN(C)c1ccc(CNS(=O)(=O)c2ccc3[nH]c4c(c3c2)CCCCC4)cc1 | / | 3%[57.1 µM] | ? | -16% | -10%
COc1cc(/C=C2\COC/C(=C\c3ccc(O)c(OC)c3)C2=O)ccc1O | ? | ? | 32µM* | ? | ?
COc1cc(/C=N/Nc2nc(=O)[nH]nc2C)ccc1O | 5% | ? | -127%[12.7 µM] | -1%[11.4 µM] | 43%

Compound activity as filed in PubChem.
